The target of assay [1] is Sphingosine kinase 1 (Homo sapiens) (UniProt Q9NYA1). The conditions noted are these: at 1 µM.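 Further: mean SPHK1 inhibition value reported from the GSK PKIS kinase panel screen.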
Assay [2] deals with T1, Sphingosine kinase 2 (Homo sapiens) (UniProt Q9NRA0).
T1 sequence (whole entry): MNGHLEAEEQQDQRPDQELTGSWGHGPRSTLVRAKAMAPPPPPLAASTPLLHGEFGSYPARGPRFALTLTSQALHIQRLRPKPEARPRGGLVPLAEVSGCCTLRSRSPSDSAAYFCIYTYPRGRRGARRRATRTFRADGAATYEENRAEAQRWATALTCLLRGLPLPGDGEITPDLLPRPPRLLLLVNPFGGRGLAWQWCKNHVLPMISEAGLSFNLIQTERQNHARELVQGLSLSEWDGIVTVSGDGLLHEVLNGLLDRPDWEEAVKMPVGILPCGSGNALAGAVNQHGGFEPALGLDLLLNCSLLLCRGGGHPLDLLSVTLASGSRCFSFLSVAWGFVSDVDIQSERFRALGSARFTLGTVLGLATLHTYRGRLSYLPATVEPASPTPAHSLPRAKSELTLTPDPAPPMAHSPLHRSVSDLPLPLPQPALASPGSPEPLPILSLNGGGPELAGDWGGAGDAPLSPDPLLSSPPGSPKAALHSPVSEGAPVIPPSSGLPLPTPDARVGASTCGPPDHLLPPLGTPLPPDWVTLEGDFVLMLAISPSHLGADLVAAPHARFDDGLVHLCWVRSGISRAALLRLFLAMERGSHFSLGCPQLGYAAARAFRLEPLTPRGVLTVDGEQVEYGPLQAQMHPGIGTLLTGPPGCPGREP
The conditions noted are these: at 0.1 µM.

The target in assay [3] is T1, Sphingosine kinase 2 (Homo sapiens). As to conditions: at 1 µM.
Assay [4] concerns the target Casein kinase II subunit alpha (Homo sapiens) (UniProt P68400). As to conditions: at 0.1 µM.
Assay [5] shares this target. As to conditions: at 1 µM.
For assay [6], the target named is T2, Inhibitor of nuclear factor kappa-B kinase subunit alpha (Homo sapiens) (UniProt O15111).
T2 sequence (whole entry): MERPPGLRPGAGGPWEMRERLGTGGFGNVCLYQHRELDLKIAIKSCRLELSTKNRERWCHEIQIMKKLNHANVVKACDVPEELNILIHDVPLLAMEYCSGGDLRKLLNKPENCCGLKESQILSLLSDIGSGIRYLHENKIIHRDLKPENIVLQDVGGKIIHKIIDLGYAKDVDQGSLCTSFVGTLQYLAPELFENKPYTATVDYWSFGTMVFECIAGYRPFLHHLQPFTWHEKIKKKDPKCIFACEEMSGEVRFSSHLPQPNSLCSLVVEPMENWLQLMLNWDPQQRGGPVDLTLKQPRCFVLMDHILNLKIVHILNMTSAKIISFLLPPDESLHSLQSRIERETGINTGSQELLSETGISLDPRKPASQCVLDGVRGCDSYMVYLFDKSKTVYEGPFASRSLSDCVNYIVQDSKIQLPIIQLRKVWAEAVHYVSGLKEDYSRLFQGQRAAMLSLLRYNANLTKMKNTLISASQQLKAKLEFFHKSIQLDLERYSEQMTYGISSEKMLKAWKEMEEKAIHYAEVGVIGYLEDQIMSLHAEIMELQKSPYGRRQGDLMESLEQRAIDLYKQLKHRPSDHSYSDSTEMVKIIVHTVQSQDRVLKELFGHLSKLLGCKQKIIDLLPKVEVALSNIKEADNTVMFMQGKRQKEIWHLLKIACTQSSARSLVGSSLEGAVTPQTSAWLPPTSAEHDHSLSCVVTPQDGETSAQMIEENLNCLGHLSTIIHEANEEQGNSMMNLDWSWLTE
As to conditions: at 0.1 µM.

Assay [7] addresses T2, Inhibitor of nuclear factor kappa-B kinase subunit alpha (Homo sapiens). The conditions noted are these: at 1 µM.
Assay [8] addresses T3, Inhibitor of nuclear factor kappa-B kinase subunit beta (Homo sapiens) (UniProt O14920).
T3 sequence (whole entry): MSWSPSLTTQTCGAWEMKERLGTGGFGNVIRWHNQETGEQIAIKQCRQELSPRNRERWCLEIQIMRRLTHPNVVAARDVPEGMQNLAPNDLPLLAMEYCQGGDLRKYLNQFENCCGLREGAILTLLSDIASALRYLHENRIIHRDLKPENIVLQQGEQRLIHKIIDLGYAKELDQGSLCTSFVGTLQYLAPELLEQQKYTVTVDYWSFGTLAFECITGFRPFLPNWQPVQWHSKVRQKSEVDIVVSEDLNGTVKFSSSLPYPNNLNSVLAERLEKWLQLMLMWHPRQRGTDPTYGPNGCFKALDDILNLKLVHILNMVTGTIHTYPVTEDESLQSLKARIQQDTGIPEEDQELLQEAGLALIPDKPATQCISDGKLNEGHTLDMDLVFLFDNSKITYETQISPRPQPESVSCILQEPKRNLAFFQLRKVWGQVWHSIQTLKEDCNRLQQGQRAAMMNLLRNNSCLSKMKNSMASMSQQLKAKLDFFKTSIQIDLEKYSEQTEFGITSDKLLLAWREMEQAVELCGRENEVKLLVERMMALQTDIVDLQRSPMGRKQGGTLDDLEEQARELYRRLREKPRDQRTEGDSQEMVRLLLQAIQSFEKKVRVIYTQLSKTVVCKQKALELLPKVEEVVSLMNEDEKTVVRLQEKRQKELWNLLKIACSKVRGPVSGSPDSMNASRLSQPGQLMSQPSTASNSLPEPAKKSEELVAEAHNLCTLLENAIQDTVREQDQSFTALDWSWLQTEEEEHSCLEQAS
The conditions noted are these: at 0.1 µM.

The target in assay [9] is T3, Inhibitor of nuclear factor kappa-B kinase subunit beta (Homo sapiens). As to conditions: at 1 µM.
Assay [10] addresses T4, Inhibitor of nuclear factor kappa-B kinase subunit epsilon (Homo sapiens) (UniProt Q14164).
T4 sequence (whole entry): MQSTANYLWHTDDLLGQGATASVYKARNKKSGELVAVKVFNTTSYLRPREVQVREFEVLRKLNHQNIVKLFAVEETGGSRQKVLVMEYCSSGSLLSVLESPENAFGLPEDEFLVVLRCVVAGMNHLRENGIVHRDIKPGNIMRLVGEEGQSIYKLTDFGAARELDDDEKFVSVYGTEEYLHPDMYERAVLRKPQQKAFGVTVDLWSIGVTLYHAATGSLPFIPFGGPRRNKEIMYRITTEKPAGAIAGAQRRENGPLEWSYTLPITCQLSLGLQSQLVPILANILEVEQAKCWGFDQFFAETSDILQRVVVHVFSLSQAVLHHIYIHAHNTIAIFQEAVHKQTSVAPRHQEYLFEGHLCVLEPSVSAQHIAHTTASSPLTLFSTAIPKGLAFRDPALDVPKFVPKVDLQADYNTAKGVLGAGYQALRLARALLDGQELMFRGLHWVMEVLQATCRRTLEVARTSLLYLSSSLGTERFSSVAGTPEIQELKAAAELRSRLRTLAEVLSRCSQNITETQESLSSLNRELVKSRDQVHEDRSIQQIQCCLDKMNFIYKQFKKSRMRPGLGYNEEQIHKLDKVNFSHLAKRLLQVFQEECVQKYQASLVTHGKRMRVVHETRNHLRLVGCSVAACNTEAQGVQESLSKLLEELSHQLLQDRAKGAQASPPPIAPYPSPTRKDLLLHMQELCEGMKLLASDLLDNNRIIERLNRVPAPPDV
The conditions noted are these: at 0.1 µM.

The target of assay [11] is T4, Inhibitor of nuclear factor kappa-B kinase subunit epsilon (Homo sapiens). As to conditions: at 1 µM.
The target in assay [12] is T5, Serine/threonine-protein kinase Nek1 (Homo sapiens) (UniProt Q96PY6).
T5 sequence (whole entry): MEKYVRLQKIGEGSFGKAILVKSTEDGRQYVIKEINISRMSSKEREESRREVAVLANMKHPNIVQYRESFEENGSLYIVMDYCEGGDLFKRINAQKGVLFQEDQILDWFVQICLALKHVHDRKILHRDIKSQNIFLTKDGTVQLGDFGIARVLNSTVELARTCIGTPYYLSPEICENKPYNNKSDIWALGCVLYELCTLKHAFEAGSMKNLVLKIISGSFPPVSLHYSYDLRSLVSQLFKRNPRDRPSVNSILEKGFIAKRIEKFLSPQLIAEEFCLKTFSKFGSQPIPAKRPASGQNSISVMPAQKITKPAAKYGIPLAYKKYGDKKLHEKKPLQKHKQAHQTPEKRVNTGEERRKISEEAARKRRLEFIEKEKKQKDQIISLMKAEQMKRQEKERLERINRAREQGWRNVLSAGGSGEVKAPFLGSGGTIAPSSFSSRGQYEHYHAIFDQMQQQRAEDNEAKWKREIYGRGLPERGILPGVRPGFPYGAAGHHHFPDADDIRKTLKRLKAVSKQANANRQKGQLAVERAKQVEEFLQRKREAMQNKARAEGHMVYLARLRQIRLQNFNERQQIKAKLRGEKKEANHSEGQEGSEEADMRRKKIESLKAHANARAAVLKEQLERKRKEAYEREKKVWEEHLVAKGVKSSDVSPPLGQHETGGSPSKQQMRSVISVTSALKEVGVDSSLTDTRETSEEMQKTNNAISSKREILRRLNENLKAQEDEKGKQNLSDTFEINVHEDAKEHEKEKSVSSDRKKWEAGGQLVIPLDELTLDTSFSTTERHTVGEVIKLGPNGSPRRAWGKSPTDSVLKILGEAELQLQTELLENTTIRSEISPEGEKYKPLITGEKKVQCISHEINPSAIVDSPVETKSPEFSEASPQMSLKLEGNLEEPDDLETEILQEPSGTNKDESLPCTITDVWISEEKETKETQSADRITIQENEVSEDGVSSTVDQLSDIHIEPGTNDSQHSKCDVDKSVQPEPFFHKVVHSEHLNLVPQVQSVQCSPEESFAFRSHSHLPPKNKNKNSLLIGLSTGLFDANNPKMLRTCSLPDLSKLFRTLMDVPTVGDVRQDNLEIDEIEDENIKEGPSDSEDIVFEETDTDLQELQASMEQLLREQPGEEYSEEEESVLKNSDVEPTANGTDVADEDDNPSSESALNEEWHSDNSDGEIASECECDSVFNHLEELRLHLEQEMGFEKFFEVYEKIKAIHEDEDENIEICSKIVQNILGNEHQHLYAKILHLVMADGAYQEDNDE
As to conditions: at 0.1 µM.

The target of assay [13] is T5, Serine/threonine-protein kinase Nek1 (Homo sapiens). As to conditions: at 1 µM.
The target in assay [14] is T6, Serine/threonine-protein kinase Nek2 (Homo sapiens) (UniProt P51955).
T6 sequence (whole entry): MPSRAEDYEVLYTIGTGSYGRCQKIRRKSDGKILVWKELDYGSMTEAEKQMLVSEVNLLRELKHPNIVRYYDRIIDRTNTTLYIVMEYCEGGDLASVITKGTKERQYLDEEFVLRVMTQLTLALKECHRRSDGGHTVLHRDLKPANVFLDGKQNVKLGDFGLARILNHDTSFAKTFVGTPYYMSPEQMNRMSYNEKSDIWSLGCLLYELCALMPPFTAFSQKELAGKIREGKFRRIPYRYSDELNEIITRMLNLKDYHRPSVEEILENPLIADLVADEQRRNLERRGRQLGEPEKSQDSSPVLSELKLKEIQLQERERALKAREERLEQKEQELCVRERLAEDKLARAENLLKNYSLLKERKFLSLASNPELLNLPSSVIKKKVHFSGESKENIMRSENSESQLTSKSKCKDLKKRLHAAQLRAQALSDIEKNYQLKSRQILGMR
The conditions noted are these: at 0.1 µM.

Assay [15] addresses T6, Serine/threonine-protein kinase Nek2 (Homo sapiens). The conditions noted are these: at 1 µM.
Assay [16] has as its target Serine/threonine-protein kinase Nek6 (Homo sapiens) (UniProt Q9HC98). The conditions noted are these: at 0.1 µM.
The target is the same in assay [17]. The conditions noted are these: at 1 µM.
Assay [18] deals with Serine/threonine-protein kinase Nek7 (Homo sapiens) (UniProt Q8TDX7). The conditions noted are these: at 0.1 µM.
Sequence of Serine/threonine-protein kinase Nek7 (Homo sapiens) (Q8TDX7 whole entry, looked up): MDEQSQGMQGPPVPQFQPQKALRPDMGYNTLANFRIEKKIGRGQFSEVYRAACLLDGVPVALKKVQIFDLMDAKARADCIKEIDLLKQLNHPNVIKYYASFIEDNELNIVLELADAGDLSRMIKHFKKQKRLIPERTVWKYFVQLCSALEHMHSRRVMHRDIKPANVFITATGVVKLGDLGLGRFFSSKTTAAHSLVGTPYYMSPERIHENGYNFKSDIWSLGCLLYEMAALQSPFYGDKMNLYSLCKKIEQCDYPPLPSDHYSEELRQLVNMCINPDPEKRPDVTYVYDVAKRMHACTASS
Assay [19] shares this target. The conditions noted are these: at 1 µM.
The target in assay [20] is T7, Serine/threonine-protein kinase Nek9 (Homo sapiens) (UniProt Q8TD19).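 Further: reported value is the mean percent inhibition of NEK9.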
T7 sequence (whole entry): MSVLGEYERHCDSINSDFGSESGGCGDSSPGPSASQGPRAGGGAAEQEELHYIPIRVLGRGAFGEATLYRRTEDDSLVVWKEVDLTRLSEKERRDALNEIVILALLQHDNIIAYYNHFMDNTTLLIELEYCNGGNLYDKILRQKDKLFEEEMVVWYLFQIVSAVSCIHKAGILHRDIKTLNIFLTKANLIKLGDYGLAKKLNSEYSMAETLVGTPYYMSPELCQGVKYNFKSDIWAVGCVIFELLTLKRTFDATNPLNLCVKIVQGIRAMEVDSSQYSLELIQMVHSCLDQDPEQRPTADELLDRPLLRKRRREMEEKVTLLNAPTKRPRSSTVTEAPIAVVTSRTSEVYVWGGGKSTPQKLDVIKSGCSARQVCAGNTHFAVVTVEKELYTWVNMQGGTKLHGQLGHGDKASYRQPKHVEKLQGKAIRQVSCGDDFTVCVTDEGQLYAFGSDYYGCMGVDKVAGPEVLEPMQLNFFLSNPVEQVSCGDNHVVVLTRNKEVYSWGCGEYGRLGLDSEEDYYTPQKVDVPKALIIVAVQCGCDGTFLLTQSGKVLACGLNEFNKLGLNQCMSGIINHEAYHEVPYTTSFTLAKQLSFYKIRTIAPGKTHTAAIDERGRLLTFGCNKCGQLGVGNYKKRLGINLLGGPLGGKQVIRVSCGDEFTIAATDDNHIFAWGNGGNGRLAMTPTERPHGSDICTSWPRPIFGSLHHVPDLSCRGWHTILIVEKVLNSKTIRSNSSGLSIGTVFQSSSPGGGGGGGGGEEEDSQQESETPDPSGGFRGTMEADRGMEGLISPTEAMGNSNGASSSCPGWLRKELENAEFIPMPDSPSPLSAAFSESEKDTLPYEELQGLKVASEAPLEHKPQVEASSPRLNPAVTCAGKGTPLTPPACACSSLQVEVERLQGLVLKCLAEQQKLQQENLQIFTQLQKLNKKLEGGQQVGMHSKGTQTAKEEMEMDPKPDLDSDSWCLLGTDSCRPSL
As to conditions: at 0.1 µM.

Experimental findings from ChEMBL document CHEMBL1961873, “Compounds: GSK PKIS; Assays: Nanosyn kinase panel” (2012) are described below.

Sequence of Serine/threonine-protein kinase Nek6 (Homo sapiens) (Q9HC98 whole entry): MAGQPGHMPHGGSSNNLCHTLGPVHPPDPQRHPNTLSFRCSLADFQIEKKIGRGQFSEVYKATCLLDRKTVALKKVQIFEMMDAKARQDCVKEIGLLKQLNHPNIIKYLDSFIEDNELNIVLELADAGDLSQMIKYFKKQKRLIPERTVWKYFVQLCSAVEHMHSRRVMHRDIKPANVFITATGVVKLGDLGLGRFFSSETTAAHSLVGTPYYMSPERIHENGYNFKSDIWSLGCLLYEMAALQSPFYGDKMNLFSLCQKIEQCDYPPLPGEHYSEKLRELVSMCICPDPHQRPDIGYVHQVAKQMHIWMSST
Sequence of Casein kinase II subunit alpha (Homo sapiens) (P68400 whole entry, looked up): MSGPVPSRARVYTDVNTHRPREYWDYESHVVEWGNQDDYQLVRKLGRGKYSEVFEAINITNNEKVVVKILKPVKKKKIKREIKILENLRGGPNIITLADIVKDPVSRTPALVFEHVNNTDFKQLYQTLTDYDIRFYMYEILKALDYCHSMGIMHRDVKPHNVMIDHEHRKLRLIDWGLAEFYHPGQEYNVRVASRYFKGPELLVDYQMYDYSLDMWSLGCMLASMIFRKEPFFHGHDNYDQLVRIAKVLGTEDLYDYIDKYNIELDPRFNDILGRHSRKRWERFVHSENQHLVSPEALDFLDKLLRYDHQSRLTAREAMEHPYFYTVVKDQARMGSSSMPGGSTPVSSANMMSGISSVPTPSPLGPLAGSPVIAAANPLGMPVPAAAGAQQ
Sequence of Sphingosine kinase 1 (Homo sapiens) (Q9NYA1 whole entry): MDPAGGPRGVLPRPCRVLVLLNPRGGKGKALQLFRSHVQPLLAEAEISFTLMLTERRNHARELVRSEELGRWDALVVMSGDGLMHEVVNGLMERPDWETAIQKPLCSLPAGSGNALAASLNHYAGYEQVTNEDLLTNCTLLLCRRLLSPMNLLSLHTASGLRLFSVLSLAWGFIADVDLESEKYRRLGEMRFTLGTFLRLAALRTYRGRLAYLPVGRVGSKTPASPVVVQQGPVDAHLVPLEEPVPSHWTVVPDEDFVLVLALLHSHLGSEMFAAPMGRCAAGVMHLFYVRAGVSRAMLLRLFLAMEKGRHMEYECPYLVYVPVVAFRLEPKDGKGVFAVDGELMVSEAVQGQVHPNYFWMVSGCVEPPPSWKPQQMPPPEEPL

On to `O=C(Nc1n[nH]c2nc(-c3ccc(O)cc3)c(Br)cc12)C1CC1`, for which the inhibition was -0.49% in assay [1]; -0.76% in assay [2]; -0.74% in assay [3]; 3.43% in [4]; 5.84% in assay [5]; 8.51% in assay [6]. Further, the inhibition in assay [7] stood at 12.4%; in [8] it was 6.98%; in assay [9], 9.61%; in assay [10] it was 8.95%; in [11] it was 12.2%; in assay [12] it was 3.52%. The inhibition in assay [13] was determined as 11.2%; in assay [14] it was 6.4%; in assay [15] it was 9%; in assay [16], 3.51%; in [17], 15.2%; in assay [18], 13.2%. The results for the inhibition in assay [19] and in [20] were 46.3% and 13.9%, respectively.

What is called inhibition is the change of the read-out against control, counted positive when it falls.
